Laboratory results reported in PubChem BioAssay.
Active and inactive are the calls of the source. Unless noted, no rule for the calls is given here.

Columns and labels:
[1] = system: Wnt5a (protein binding on small-molecule microarray); test: small molecules binding Wnt5a protein – biophysical, small-molecule microarray, 635/667 nm fluorescence, primary screen (AID 1142); details: 635 nm fluorescence, higher = more signal;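 also: fluorescence read at 667 nm with signal to noise per printed feature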
[2] = ATP-based viability of Huh7 replicon cells – cell-based, CellTiter-Glo luminescence, basal, 48 h, cytotoxicity control for HCV replication inhibitor project, primary screen (AID 1143); details: higher = more signal, called active from +8 up or from −8 down;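 also: Huh7 hepatoma cells carrying a hepatitis C replication reporter with no stimulus; test concentration not given here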
[3] = Pseudomonas biofilm growth suppression – PAO1 strain, BacTiter-Glo luminescence, LB-PBS, primary screen (AID 1144); details: P. aeruginosa PAO1 biofilm, 12 h, higher = more signal
[4] = basal CRE-LacZ reporter activity in PC12 – cell-based, unstimulated, primary screen (AID 1145); details: no forskolin, luminescence, 4.5 h, higher = more signal, called active from +8 up or from −8 down
[5] = forskolin-driven CRE-LacZ activity in PC12 – cell-based, CRE-LacZ reporter, forskolin-stimulated, primary screen (AID 1146); details: luminescence, 4.5 h, higher = more signal, called active from +8 up or from −8 down;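 also: PC12 cells with 6xCRE LacZ reporter stimulated by forskolin 10 µM; beta-galactosidase reporter signal reflecting CREB driven transcription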
[6] = biological target: Streptavidin (Streptomyces avidinii) (UniProt P22629); test: compounds binding control protein streptavidin – biophysical, small-molecule microarray, 635/667 nm fluorescence, artefact control for SMM compound annotation, primary screen (AID 1147); details: higher = more signal;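 also: signal reflects streptavidin binding to arrayed compounds as a control protein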
[7] = probe aInhba binding on compound microarray – biochemical, small-molecule microarray, 635/667 nm fluorescence, primary screen (AID 1148); details: higher = more signal;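 also: score merges 667nm spot fluorescence with signal-to-noise for antibody binding to printed compounds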
[8] = biological target: Torsin-1A (Homo sapiens) (UniProt O14656); test: TOR1A wild-type binding on microarray – cell lysate, small-molecule microarray, lysate, 635/667 nm, primary screen (AID 1149); details: COS7 hTOR1A-WT lysate, 635 nm fluorescence, higher = more signal
[9] = biological target: Torsin-1A (Homo sapiens) (UniProt O14656); test: torsin A mutant lysate binding on microarrays – cell lysate, small-molecule microarray, COS7 lysate, 635/667 nm fluorescence, primary screen (AID 1150); details: COS7 hTOR1A mutant lysate, 635 nm fluorescence, higher = more signal;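 also: score pools 667 nm emission and signal to noise measuring lysate protein binding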
[10] = system: Sonic hedgehog protein (Shh); test: Sonic hedgehog microarray binding compounds – biochemical, small-molecule microarray, 635/667 nm fluorescence, primary screen (AID 1151); details: 635 nm fluorescence, higher = more signal;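 also: Shh protein binding to compounds spotted on small-molecule microarray slides; score combines spot fluorescence intensity with signal-to-noise across triplicate slides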

Streptavidin (Streptomyces avidinii), sequence (P22629 whole entry, looked up): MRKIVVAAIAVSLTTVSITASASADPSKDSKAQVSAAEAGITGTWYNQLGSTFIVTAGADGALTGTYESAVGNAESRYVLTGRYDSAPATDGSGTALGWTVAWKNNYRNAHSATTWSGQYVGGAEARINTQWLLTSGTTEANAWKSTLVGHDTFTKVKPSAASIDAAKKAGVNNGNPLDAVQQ
Torsin-1A (Homo sapiens), sequence (O14656 whole entry, looked up): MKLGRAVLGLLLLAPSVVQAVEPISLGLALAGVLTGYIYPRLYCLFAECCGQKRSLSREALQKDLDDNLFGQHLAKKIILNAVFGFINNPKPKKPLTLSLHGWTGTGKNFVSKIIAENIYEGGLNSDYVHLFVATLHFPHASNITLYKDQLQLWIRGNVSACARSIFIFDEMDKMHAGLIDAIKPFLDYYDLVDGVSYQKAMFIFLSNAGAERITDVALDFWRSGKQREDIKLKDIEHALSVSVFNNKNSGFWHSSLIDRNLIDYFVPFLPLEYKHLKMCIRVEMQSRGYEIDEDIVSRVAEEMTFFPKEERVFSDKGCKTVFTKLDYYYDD

| SMILES | composite z-score [1] | z-score [2] | z-score [3] | z-score [4] | z-score [5] | composite z-score [6] | composite z-score [7] | composite z-score [8] | composite z-score [9] | composite z-score [10] |
| --- | --- | --- | --- | --- | --- | --- | --- | --- | --- | --- |
| C=CCN1C(=O)[C@@]2(O[C@@H](CCO)[C@H]([Si](C)(C)c3ccc(OC)cc3)[C@H]2C)c2cc(N3CCCCC3=O)ccc21 | 0.282 | -5.3 (inactive) | -0.0131 (inactive) | 13.6 (active) | -0.639 (inactive) | 0.732 | 0.0471 | 0.683 | 0.417 | 1.6 |
| COc1ccc([Si](C)(C)[C@@H]2[C@@H](CC(=O)N3Cc4ccccc4C[C@H]3CO)O[C@]3(C(=O)N(Cc4ccc(I)cc4)c4ccccc43)[C@H]2C)cc1 | 0.206 | -6.3 (inactive) | 0.199 (inactive) | -0.477 (inactive) | 0.0658 (inactive) | 0.143 | -0.101 | 0.211 | 0.204 | 1.94 |
| CO[C@H]1O[C@H](CO)[C@@H](OC(=O)CCc2ccccc2)[C@@H]2OC(=O)[C@@H](Cc3ccc4ccccc4c3)C/C=C/C[C@H](Cc3ccc4ccccc4c3)C(=O)O[C@@H]12 | 0.0032 | -2.59 (inactive) | -0.302 (inactive) | -0.151 (inactive) | 0.336 (inactive) | -0.452 | -0.13 | -1.32 | 1.06 | -0.657 |
| C=CCOC(=O)[C@@H]1[C@H]2C(=O)O[C@H](c3ccccc3)[C@H](c3ccccc3)N2[C@H](c2ccc(OCCOC(=O)[C@H]3C[C@H]4C(=O)N[C@@H](CCCCN(C)C)C(=O)N4[C@H]3c3cccc(OCCO)c3)cc2)[C@@]12C(=O)Nc1ccccc12 | -0.234 | 0.132 (inactive) | -0.306 (inactive) | -0.394 (inactive) | -0.647 (inactive) | 1.61 | -0.141 | 1.2 | 0.824 | 0.769 |
| COc1ccc(CCNC(=O)[C@@H]2c3ccccc3C(=O)N(C(C)C)[C@H]2c2ccc(CO)cc2)cc1 | -0.234 | 0.172 (inactive) | 0.948 (inactive) | 0.351 (inactive) | -0.859 (inactive) | -0.896 | -0.253 | 0.123 | 0.0739 | -0.937 |
| COCCOC(=O)N1C(=O)[C@@]2(c3ccccc31)[C@H](C(=O)Nc1nc3ccccc3s1)[C@H]1C(=O)O[C@H](c3ccccc3)[C@H](c3ccccc3)N1[C@@H]2c1ccccc1OCCO | 0.0847 | -3.65 (inactive) | -0.457 (inactive) | -0.207 (inactive) | -0.144 (inactive) | 1.39 | 0.379 | 0.282 | 0.781 | 0.733 |
| CCCCN1CC=CC23O[C@@H]4/C=C\CCC(C)OC(=O)C4[C@H]2C(=O)N(CCO)[C@@H]3C1=O (stereo not given in full) | -0.122 | -1.08 (inactive) | -1.31 (inactive) | -0.627 (inactive) | -0.0432 (inactive) | -1.52 | -0.0494 | 2.84 | 2.94 | -0.0956 |
| O=C1N(Cc2ccccc2)Cc2ccccc2C[C@@]12COC(c1ccc(OCCCO)cc1)=N2 | 0.165 | -5.94 (inactive) | 1.31 (inactive) | 1.45 (inactive) | -2.33 (inactive) | -0.0644 | 0.108 | 0.356 | 0.695 | 0.0301 |
| Cc1ccc(S[C@]2(C(=O)NCc3ccccc3)CC(=O)N(Cc3ccccc3C(F)(F)F)[C@@H]2c2ccc(CO)cc2I)cc1 | -0.264 | -1.5 (inactive) | 1.59 (inactive) | 1.06 (inactive) | 2.24 (inactive) | -0.464 | 0.144 | -0.545 | -0.45 | -0.26 |
| COc1c(C)cc(-c2nc(-c3ccccc3)c3c(c2C)CO[Si]3(C(C)C)C(C)C)cc1C | 0.302 | -0.59 (inactive) | 0.306 (inactive) | 0.54 (inactive) | 0.456 (inactive) | -0.0316 | -0.0604 | -0.0284 | 0.0463 | 0.419 |
| C[C@]12C(=O)N(CCO)[C@@H]3C(=O)N(c4ccc(Cl)cc4)CC=CC31O[C@@H]1/C=C\CCCOC(=O)C12 (stereo not given in full) | -0.68 | 0.0051 (inactive) | -0.21 (inactive) | 0.467 (inactive) | 0.0098 (inactive) | -0.542 | -0.21 | -1.5 | -0.706 | 1.18 |
| CC(C)(C)OC(=O)N1[C@@H](C=C(Br)Br)COC1(C)C | -0.0677 | -2.04 (inactive) | 0.278 (inactive) | -0.104 (inactive) | 0.0695 (inactive) | 0.29 | -0.15 | 0.396 | 0.656 | 0.938 |
| O=C1NC(=O)C2C1C=CC(C(O)C1CCCCC1)N2Nc1ccccn1 (stereo not given) | 0.0408 | 1.06 (inactive) | -1.42 (inactive) | 0.433 (inactive) | 1.29 (inactive) | -0.15 | -0.0762 | 0.254 | 0.852 | 0.278 |
| COc1ccc([Si](C)(C)[C@H]2[C@H](CC(=O)N(CCO)Cc3ccccc3)O[C@@]3(C(=O)N(c4ccccc4)c4ccccc43)[C@@H]2C)cc1 | 0.318 | -7.96 (inactive) | -0.164 (inactive) | 16.4 (active) | -3.89 (inactive) | 0.862 | -0.0986 | 0.0895 | -0.364 | 1.2 |
| CC[C@H]1C2=C3C(CC[C@H]4C(OCc5ccc(F)cc5C(F)(F)F)OC[C@](C)([C@@H]34)N(C(=O)OC(C)(C)C)C2)C(COC(C)=O)C1COC(C)=O (stereo not given in full) | 0.374 | -1.35 (inactive) | 0.729 (inactive) | 0.204 (inactive) | 1.3 (inactive) | 1.3 | 0.214 | 0.129 | 0.168 | -1.2 |
| [N-]=[N+]=Nc1ccccc1C[C@@]1(C(=O)NCc2ccccc2)N=C(c2ccc(OCCCO)cc2)O[C@@H]1c1ccccc1 | 0.967 | -5.24 (inactive) | -1.15 (inactive) | 1.4 (inactive) | -1.99 (inactive) | 0.877 | 0.175 | 0.324 | 0.506 | 0.242 |
| COCCOC(=O)N1C(=O)[C@@]2(c3cc(C#CCC(C(=O)OC)C(=O)OC)ccc31)[C@H](C(N)=O)[C@H]1C(=O)O[C@H](c3ccccc3)[C@H](c3ccccc3)N1[C@@H]2c1ccccc1OCCO | -0.0211 | -6.46 (inactive) | -2.59 (inactive) | -1.84 (inactive) | -2.42 (inactive) | 1.09 | -0.0259 | 0.0139 | 0.212 | 1.9 |
| COc1ccc(C(=O)Nc2cccc(CN3C(=O)[C@]4(O[C@H](CC(=O)N(CCO)Cc5ccccc5)[C@@H]([Si](C)(C)c5ccc(OC)cc5)[C@@H]4C)c4ccccc43)c2)cc1 | 0.997 | -4.13 (inactive) | 0.172 (inactive) | 1.72 (inactive) | -1.33 (inactive) | 0.127 | -0.0131 | 0.0401 | 0.395 | 1.48 |
| CN1C(=O)C2C=CC(C(O)c3ccc([N+](=O)[O-])cc3)N(Nc3ccccc3)C2C1=O (stereo not given) | 0.288 | 0.349 (inactive) | -0.898 (inactive) | 0.0535 (inactive) | -0.323 (inactive) | 1.65 | 0.179 | 0.0754 | 0.317 | -0.0538 |
| C=CCOC(=O)[C@@H]1[C@H]2C(=O)O[C@H](c3ccccc3)[C@H](c3ccccc3)N2[C@H](c2ccc(OCCOC(=O)[C@@H]3C[C@@H]4C(=O)N[C@@H](CC(C)C)C(=O)N4[C@@H]3c3ccc(O)cc3)cc2)[C@@]12C(=O)Nc1ccc(I)cc12 | 0.601 | -0.259 (inactive) | -0.282 (inactive) | -0.655 (inactive) | -1.23 (inactive) | 0.834 | 1.27 | 0.271 | 0.506 | 2.2 |
| C=CC[C@H](O)c1ccc(O)c2ccccc12 | 0.188 | 0.273 (inactive) | -0.725 (inactive) | 6.45 (inactive) | 1.82 (inactive) | 0.881 | -0.101 | 0.172 | 0.46 | 1.96 |
| COC(=O)[C@@]1(Cc2ccc(F)cc2)[C@H]2c3cc(C(=O)N4CCCC4)n(Cc4ccc(C(F)(F)F)nc4)c3C[C@H]2CN1C(=O)c1ccccc1 | 0.406 | -2.55 (inactive) | 0.193 (inactive) | 0.197 (inactive) | -0.388 (inactive) | 1.99 | -0.025 | 1.45 | 1.14 | -0.388 |
| COc1ccc([Si](C)(C)[C@H]2[C@H](CC(=O)N3CCC[C@H]3CO)O[C@@]3(C(=O)N(Cc4cccc(N5CCCCC5=O)c4)c4ccccc43)[C@@H]2C)cc1 | -0.108 | -1.39 (inactive) | -0.00805 (inactive) | 2.88 (inactive) | -0.314 (inactive) | 0.233 | -0.128 | 0.593 | 0.812 | 2.01 |
| C=CC[C@@]1(C(=O)NCCCOC)N=C(c2ccc(OCCCO)cc2)O[C@@H]1c1ccccc1CN=[N+]=[N-] | 0.645 | -3.72 (inactive) | -0.584 (inactive) | -0.45 (inactive) | -0.48 (inactive) | 0.706 | 0.0921 | 0.112 | 0.734 | 0.0532 |
| C[N+](C)(C)CCCC[C@@H]1NC(=O)[C@H]2C[C@@H](C(=O)O)[C@@H](c3ccc(O)cc3)N2C1=O | 0.0425 | -0.497 (inactive) | -1.19 (inactive) | 0.285 (inactive) | -0.744 (inactive) | -0.206 | 0.0051 | 0.049 | 0.38 | 1.22 |
| CCCCC(=C=CC[C@@H](O)c1ccccc1OCCO)C[C@@H](O)c1ccccn1 | -0.11 | -0.675 (inactive) | -0.138 (inactive) | 2.72 (inactive) | -0.446 (inactive) | -0.231 | -0.024 | -0.245 | 0.495 | 0.897 |
| COc1ccc(C#Cc2ccc3c(c2)[C@]2(C(=O)N3)[C@H](c3ccccc3OCCO)N3[C@H](c4ccccc4)[C@H](c4ccccc4)OC(=O)[C@H]3[C@@H]2C(=O)NC[C@H](O)c2ccccc2)cc1 | 0.537 | -5.57 (inactive) | -0.627 (inactive) | 0.0921 (inactive) | -0.54 (inactive) | 0.448 | -0.0259 | 0.138 | 0.701 | 1.72 |
| COC(=O)C(CC#Cc1ccc2c(c1)[C@]1(C(=O)N2)[C@H](C(=O)N2CCN(c3ncccn3)CC2)[C@H]2C(=O)O[C@H](c3ccccc3)[C@H](c3ccccc3)N2[C@@H]1c1ccc(O)cc1)C(=O)OC | 0.923 | -3.7 (inactive) | -0.58 (inactive) | -0.0515 (inactive) | 0.0989 (inactive) | 2.27 | 1.39 | 0.662 | 1.12 | 1.04 |
